Here are results for 30 compounds from PubChem BioAssay (NCATS).

The nature of experiment [1]: qHTS assay to identify small molecule inhibitors of chordoma cells - UCH-2 (AID 1259356). Also: series mostly up to about 46 µM; % is scaled to controls: 0 for no effect and ±100 for the full control effect. In general terms: In qHTS, concentration-response curves come from the screen itself.
The nature of experiment [2]: P-glycoprotein substrates identified in KB-8-5-11 adenocarcinoma cell line, qHTS therapeutic library screen (AID 1346987). Also: nearly all actives have a fitted effect of over 65% in size. Also: potency is read from the fitted curve at half-maximal effect. The procedure, abridged: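 KB-8-5-11, a colchicine-selected P-gp-overexpressing KB-3-1 subline, was grown without colchicine for the assay. Cells were seeded at 500 cells/well, dosed in concentration-response and incubated 72 h at 37 degree C, 5% CO2. Viability was read by CellTiter-Glo luminescence.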

A short description of experiment [3]: qHTS for Inhibitors of the Functional Ribonucleoprotein Complex (vRNP) of Lassa (LASV) Arenavirus: LASV Primary Screen - GLuc reporter signal (AID 1347082; calls by dose curve; tested in HEK293 reporter line; also: series mostly up to about 57 µM; % is scaled to controls: 0 for no effect and ±100 for the full control effect; nearly all actives have a fitted effect of over 60% in size).
Experiment [4] in a line: qHTS for Inhibitors of the Functional Ribonucleoprotein Complex (vRNP) of Lassa (LASV) Arenavirus: Viability assay - alamar blue signal for LASV Primary Screen (AID 1347083; calls by dose curve; tested in HEK293 reporter line; also: series mostly up to about 57 µM; % is scaled to controls: 0 for no effect and ±100 for the full control effect; nearly all actives have a fitted effect of over 80% in size).
The nature of experiment [5]: qHTS for Inhibitors of the Functional Ribonucleoprotein Complex (vRNP) of Lymphocytic Choriomeningitis Arenaviruses (LCMV): Viability assay - alamar blue signal for LCMV Primary Screen (AID 1347085; calls by dose curve; tested in HEK293 reporter line; also: series mostly up to about 57 µM; % is scaled to controls: 0 for no effect and ±100 for the full control effect; nearly all actives have a fitted effect of over 80% in size).
Experiment [6] addresses Nucleoprotein (Lymphocytic choriomeningitis virus (strain Armstrong)) (UniProt P09992). The experiment can be described thus: qHTS for Inhibitors of the Functional Ribonucleoprotein Complex (vRNP) of Lymphocytic Choriomeningitis Arenaviruses (LCMV): LCMV Primary Screen - GLuc reporter signal (AID 1347086; calls by dose curve; also: series mostly up to about 57 µM; % is scaled to controls: 0 for no effect and ±100 for the full control effect; nearly all actives have a fitted effect of over 70% in size).
Experiment [7] can be described thus: P-glycoprotein substrates identified in KB-3-1 adenocarcinoma cell line, qHTS therapeutic library screen (AID 1346986). Also: nearly all actives have a fitted effect of over 60% in size. The procedure, abridged:
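Resistance attributable to P-gp was assessed by comparing AC50 in KB-8-5-11 with parental KB-3-1 and by tariquidar reversal. Cells were exposed 72 h and viability read by CellTiter-Glo.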

Experiment [8] in a line: Natriuretic polypeptide receptor (hNpr1) antagonism - Pilot counterscreen GloSensor control cell line (AID 1347045; calls by dose curve; also: series mostly up to about 38 µM; % is scaled to controls: 0 for no effect and ±100 for the full control effect). The procedure, abridged:
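HEK293 cGMP GloSensor cells preloaded 2 h with 2% GloSensor reagent, then compound 30 min before baseline luminescence read. Stimulated with 50 uM sodium nitroprusside, 20 min at room temperature, then read again; counterscreen for Npr1 antagonism.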

Experiment [9] deals with Atrial natriuretic peptide receptor 1 (Homo sapiens) (UniProt P16066). The experiment can be described thus: Natriuretic polypeptide receptor (hNpr1) antagonism - Pilot screen (AID 1347049; calls by dose curve;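 also: agonist-evoked cGMP luminescence read 20 min after hNppA addition; series mostly up to about 58 µM; % is scaled to controls: 0 for no effect and ±100 for the full control effect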). The procedure, abridged:
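HEK293 cells co-expressing hNpr1 and the GloSensor pGS-40F cGMP luciferase sensor were preloaded with 2% GloSensor reagent for 2 h. Compounds were added for 30 min at room temperature, then cells were stimulated with 0.1 nM hNppA for 20 min before luminescence readout.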

For experiment [10], the target named is Atrial natriuretic peptide receptor 2 (Homo sapiens) (UniProt P20594). The experiment can be described thus: Natriuretic polypeptide receptor (hNpr2) antagonism - Pilot subtype selectivity assay (AID 1347050; calls by dose curve; also: % is scaled to controls: 0 for no effect and ±100 for the full control effect). The procedure, abridged:
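cGMP-sensor HEK293/hNpr2 cells; 2% GloSensor reagent 2 h RT; compounds 30 min; baseline luminescence read; 1 nM hNppC agonist 20 min RT; final luminescence read by CCD camera. Antagonism = reduced post-agonist signal.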

The target of experiment [11] is Parathyroid hormone/parathyroid hormone-related peptide receptor (Homo sapiens) (UniProt Q03431). Briefly: qHTS for PTHR1 Agonists: Optimization Screen against the NCGC LOPAC library (AID 1347079).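 Also: GloSensor cAMP luminescence in HEK-293 GP2 cells expressing human PTHR1 with IBMX; 0% is about no effect.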 The procedure, abridged:
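Agonist readout: GloSensor cAMP luminescence, read after 15 min at room temperature. HEK-293-derived GP2 line carries PTHR1; compounds tested as a titration for 1 hr at 37C in presence of IBMX. M-PTH (1-15) served as control.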

Values without a mark were called inactive. Results filed as inconclusive are left out. Calls of active or inactive are those of the source. Unless noted, calls follow the shape of the dose curve; as a rule, active = well fitted curve in the direction sought with a large enough effect; inconclusive = small, poorly fitted or top-dose-only effect, or another doubt; inactive = no such curve, though single readings can be large; an effect the other way counts as inactive or inconclusive.

Nucleoprotein (Lymphocytic choriomeningitis virus (strain Armstrong)), sequence (P09992 whole entry, looked up): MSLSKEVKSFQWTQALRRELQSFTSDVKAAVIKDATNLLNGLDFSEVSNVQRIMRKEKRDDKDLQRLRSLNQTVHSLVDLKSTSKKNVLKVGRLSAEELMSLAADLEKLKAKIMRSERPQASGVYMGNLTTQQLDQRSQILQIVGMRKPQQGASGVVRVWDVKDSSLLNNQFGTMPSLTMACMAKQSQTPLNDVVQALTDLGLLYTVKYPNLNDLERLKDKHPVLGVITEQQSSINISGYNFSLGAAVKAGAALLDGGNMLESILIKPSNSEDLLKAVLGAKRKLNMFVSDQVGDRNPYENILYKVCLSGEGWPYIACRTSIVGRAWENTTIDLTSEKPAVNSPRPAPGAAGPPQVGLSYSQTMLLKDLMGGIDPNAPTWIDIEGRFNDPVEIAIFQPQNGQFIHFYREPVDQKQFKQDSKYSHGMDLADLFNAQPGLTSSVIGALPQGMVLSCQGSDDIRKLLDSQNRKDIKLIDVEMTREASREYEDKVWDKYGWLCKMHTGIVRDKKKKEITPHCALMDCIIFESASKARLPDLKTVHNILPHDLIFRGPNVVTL
Atrial natriuretic peptide receptor 2 (Homo sapiens), sequence (P20594 whole entry, looked up): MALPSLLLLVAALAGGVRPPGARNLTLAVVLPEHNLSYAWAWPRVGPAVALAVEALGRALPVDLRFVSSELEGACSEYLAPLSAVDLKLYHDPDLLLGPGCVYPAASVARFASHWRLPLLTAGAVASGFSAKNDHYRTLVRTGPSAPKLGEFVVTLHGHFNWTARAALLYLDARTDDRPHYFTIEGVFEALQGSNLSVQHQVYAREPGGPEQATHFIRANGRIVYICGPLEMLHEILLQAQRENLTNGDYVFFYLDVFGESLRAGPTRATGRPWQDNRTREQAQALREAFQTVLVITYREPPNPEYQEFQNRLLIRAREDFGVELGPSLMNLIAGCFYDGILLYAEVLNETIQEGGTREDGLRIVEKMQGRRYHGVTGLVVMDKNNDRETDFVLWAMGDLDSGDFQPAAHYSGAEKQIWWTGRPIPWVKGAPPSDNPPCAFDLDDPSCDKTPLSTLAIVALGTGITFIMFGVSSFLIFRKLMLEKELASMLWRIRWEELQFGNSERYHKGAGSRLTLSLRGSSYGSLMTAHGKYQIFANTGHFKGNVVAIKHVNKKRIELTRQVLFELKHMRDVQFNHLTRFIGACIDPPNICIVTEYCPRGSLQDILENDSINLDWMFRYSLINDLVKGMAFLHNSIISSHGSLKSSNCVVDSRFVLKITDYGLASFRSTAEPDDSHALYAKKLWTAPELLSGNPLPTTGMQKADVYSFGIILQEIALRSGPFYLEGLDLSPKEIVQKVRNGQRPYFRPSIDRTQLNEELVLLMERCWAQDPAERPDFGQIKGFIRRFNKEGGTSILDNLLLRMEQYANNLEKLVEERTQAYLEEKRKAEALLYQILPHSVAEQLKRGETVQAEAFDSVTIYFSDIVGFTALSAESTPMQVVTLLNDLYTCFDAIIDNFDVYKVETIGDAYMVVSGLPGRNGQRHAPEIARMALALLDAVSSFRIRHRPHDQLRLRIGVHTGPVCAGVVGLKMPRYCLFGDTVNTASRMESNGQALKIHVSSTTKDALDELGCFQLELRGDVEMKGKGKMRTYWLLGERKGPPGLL
Atrial natriuretic peptide receptor 1 (Homo sapiens), sequence (P16066 whole entry, looked up): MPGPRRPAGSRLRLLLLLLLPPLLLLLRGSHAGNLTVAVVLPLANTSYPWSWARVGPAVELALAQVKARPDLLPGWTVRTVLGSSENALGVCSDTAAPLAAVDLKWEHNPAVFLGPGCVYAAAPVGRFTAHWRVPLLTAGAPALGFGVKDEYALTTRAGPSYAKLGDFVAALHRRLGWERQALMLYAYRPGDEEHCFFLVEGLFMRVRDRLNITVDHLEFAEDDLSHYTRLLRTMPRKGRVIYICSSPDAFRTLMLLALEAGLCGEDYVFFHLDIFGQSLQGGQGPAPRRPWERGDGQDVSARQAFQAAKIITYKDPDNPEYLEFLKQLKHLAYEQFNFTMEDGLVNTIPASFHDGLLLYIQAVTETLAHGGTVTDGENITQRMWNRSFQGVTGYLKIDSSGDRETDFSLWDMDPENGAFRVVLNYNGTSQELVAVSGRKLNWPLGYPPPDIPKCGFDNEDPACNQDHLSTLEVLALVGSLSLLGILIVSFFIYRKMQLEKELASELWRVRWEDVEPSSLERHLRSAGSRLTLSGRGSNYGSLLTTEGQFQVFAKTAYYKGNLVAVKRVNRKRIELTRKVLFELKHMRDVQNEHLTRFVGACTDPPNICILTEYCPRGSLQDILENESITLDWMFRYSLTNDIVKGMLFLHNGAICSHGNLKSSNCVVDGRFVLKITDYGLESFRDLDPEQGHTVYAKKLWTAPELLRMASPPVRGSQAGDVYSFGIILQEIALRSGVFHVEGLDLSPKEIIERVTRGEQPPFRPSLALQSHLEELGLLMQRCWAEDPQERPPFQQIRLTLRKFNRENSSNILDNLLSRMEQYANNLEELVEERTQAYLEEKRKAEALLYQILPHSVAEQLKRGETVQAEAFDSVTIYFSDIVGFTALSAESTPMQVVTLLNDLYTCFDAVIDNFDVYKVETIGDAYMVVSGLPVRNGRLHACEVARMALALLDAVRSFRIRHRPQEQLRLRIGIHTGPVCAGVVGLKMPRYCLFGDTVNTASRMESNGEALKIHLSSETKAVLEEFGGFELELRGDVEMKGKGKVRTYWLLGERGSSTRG
Parathyroid hormone/parathyroid hormone-related peptide receptor (Homo sapiens), sequence (Q03431 whole entry, looked up): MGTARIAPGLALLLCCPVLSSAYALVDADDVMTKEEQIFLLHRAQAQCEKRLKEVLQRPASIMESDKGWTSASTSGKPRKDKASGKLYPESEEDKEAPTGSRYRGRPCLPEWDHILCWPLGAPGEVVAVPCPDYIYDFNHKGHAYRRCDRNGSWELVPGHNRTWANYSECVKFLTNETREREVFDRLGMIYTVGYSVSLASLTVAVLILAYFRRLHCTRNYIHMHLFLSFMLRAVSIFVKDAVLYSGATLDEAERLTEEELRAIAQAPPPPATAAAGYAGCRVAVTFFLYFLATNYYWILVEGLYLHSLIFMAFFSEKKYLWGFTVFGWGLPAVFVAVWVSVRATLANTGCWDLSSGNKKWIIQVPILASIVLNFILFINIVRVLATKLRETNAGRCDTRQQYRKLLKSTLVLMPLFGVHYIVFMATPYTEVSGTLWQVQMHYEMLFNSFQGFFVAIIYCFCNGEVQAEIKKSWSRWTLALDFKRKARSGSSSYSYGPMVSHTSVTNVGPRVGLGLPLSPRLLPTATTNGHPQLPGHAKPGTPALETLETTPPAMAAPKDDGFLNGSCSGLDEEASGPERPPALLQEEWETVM

For the compound `CN(C)[C@@H]1C(=O)C(C(N)=O)=C(O)[C@@]2(O)C(=O)C3=C(O)c4c(O)ccc(Cl)c4[C@@](C)(O)[C@H]3C[C@@H]12`, the Potency result in experiment [1], in experiment [2], in experiment [3], in experiment [4], in [5] and in [6] was “inactive” each time.
On to `CN1[C@H]2CC[C@@H]1[C@@H](C(=O)O)[C@@H](OC(=O)c1ccccc1)C2`, for which the Potency result in [1], in experiment [2], in experiment [3], in experiment [4], in experiment [5] and in [6] was “inactive” throughout.
Turning to `CCC1(C)CC(=O)NC(=O)C1`, the Potency result in experiment [1] and in experiment [2] was “inactive” in each case.
Regarding `CCN1CC2(COC)C3[C@@H](OC)C4C1C3(C1C[C@]3(O)[C@H](OC(=O)c5ccccc5)C1[C@]4(OC(C)=O)[C@@H](O)[C@@H]3OC)[C@H](OC)C[C@H]2O` (some centres undefined), the Potency result in [7] and in experiment [2] was “inactive” each time.
For the compound `COc1cc(C(=O)O[C@H]2[C@@H]3C=CO[C@@H](O[C@@H]4O[C@H](CO)[C@@H](O)[C@H](O)[C@H]4O)[C@@H]3[C@@]3(CO)O[C@@H]23)ccc1O`, the Potency result in experiment [7] and in experiment [2] was “inactive” throughout.
Turning to `COC(=O)C1(C)CCC(O)C2(C)c3c(O)cc(C(C)C)cc3C(O)C(OC(C)=O)C12` (centres undefined), the Potency entry in experiment [7] and in experiment [2] was “inactive” in each case.
With `COC1=CC(=O)O[C@@H](CCc2ccccc2)C1`, the Potency entry in experiment [7] and in experiment [2] was “inactive” throughout.
Turning to `C/C=C(\C)C(=O)O[C@H]1[C@H](OC(C)=O)[C@]2(CO)[C@H](O)[C@H](O)[C@]3(C)C(=CCC4[C@@]5(C)CC[C@H](O[C@@H]6O[C@H](C(=O)O)[C@@H](O)[C@H](O[C@@H]7OC[C@H](O)[C@H](O[C@@H]8OC[C@H](O)[C@H](O)[C@H]8O)[C@H]7O)[C@H]6O[C@@H]6O[C@H](CO)[C@@H](O)[C@H](O)[C@H]6O)C(C)(C)C5CC[C@]43C)[C@@H]2CC1(C)C` (some centres undefined), the outcome in experiment [7] and in [2] was “inactive [at 9.29 µM]” in each case.
Regarding `c1cc2c(c(NC3=NCCN3)c1)CCCC2`, the Potency entry in experiment [1] and in experiment [2] was “inactive” each time.
Take `O=C/C=C/c1ccccc1`: the Potency entry in [1], in experiment [2], in experiment [3], in experiment [4], in [5] and in experiment [6] was “inactive” throughout.
As to `OC(c1ccccc1)(c1ccccc1)C1CN2CCC1CC2` (centres undefined), the Potency entry in [1] and in experiment [2] was “inactive” in each case.
For `O[C@H]1[C@H]2[C@H](O)CCCN2C[C@H]1O`, the Potency result in [1], in experiment [2], in experiment [3], in experiment [4], in experiment [5] and in experiment [6] was “inactive” throughout.
Turning to `COC1=CC=C2[C@H]3Cc4ccc(OC)c5c4[C@@]2(CCN3C)[C@H]1O5`, the Potency entry in experiment [1], in experiment [2], in experiment [4], in experiment [5] and in [6] was “inactive” in each case.
Consider `CCCC(=O)OC(C(Cl)(Cl)Cl)P(=O)(OC)OC` (centres undefined), for which the Potency entry in [1] and in [2] was “inactive” each time.
`C[C@H]1C(=O)O[C@H]2[C@H](O)[C@]34C5OC(=O)[C@]3(O[C@@H]3OC(=O)[C@H](O)C34[C@H](C(C)(C)C)[C@H]5O)C12O` (some centres undefined): the Potency entry in experiment [7] and in experiment [2] was “inactive” each time.
For `c1ccc2sc(SNC3CCCCC3)nc2c1`, the Potency entry in experiment [1] and in [2] was “inactive” in each case.
Turning to `CC(=O)OC12C(O)C(C)C3(O)C4C=C(C)C(=O)C4CC(CO)=CC3C1C2(C)C` (centres undefined), the Potency entry in experiment [7] and in experiment [2] was “inactive” in each case.
Take `COC(=O)C1(C)CCC(O)C2(C)c3cc(O)c(C(C)C)cc3C(O)C(OC(C)=O)C12` (centres undefined): the Potency entry in experiment [7] and in [2] was “inactive” throughout.
For the compound `O=P(O)(O)C(Cl)(Cl)P(=O)(O)O`, the Potency result in experiment [1], in experiment [2], in [3], in experiment [4], in experiment [5] and in experiment [6] was “inactive” in each case.
On to `COCC(C)N(C(=O)CCl)c1c(C)csc1C` (centres undefined), for which the Potency entry in [1] and in experiment [2] was “inactive” in each case.
Regarding `Oc1ccc2c3c1O[C@H]1[C@H](N(CCCl)CCCl)CC[C@@]4(O)[C@@H](C2)N(CC2CC2)CC[C@]314`, the outcome in experiment [7] is “inactive [at 9.29 µM]”. In [2], the activity change, negative = cytotoxicity is 0.87% [at 9.29 µM].
As to `C/C(=C\c1csc(C)n1)[C@@H]1C[C@@H]2O[C@]2(C)CCC[C@H](C)[C@H](O)[C@@H](C)C(=O)C(C)(C)[C@@H](O)CC(=O)O1`, in [1], the Potency result is “inactive”. In addition, the Potency in experiment [2] is 36.6 nM (active).
Regarding `CN[C@H]1C[C@@H](N)[C@H](O)[C@@H](O[C@@H]2O[C@H](CO)[C@H](O)[C@@H]3OC4(O[C@H]23)O[C@H](C(N)CO)[C@H](O)[C@H](O)[C@H]4O)[C@@H]1O` (some centres undefined), the Potency entry in [1], in [2], in [3], in experiment [4], in [5] and in experiment [6] was “inactive” each time.
Take `Cn1ncnc1COc1nn2c(-c3c(F)cccc3F)nnc2cc1C1CCC1`: the Potency result in experiment [7] and in experiment [2] was “inactive” in each case.
Consider `Clc1ccc(Cl)cc1`, for which the Potency result in experiment [1] and in experiment [2] was “inactive” in each case.
`[Cl-].[Cl-].[Hg+2]`: in experiment [1], the Potency result was “inactive”. For the same compound, the Potency in [2] was 3660 nM (active).
For `N#CC1(N2CCCCC2)CCCCC1` the same measures were “inactive” and “inactive”.
Consider `C[C@]12C=CC(=O)C=C1CC[C@@H]1[C@@H]2CC[C@]2(C)OC(=O)CC[C@@H]12`, for which the Potency result in experiment [1], in experiment [2], in experiment [3], in experiment [4], in [5] and in [6] was “inactive” in each case.
For the compound `C=CCN(C1=NCCN1)c1c(Cl)cccc1Cl`, the Potency result in experiment [1], in experiment [2], in [8], in experiment [9], in [10] and in experiment [11] was “inactive” throughout. Besides, the Potency result in [3], in experiment [4], in [5] and in [6] was “inactive” in each case.
As for `CC[N+](C)(CC)CCOC(=O)C(O)(c1ccccc1)c1ccccc1`, the Potency result in experiment [1] and in experiment [2] was “inactive” in each case.
